C-LANA FP: KSHV C-LANA DNA binding inhibition. MBP-C-LANA/FAM-LBS DNA binding, fluorescence polarization. actives 0.078% (n = 340,000). inhibition, % at 9 µM;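 active means highest replicate inhibition at or above 60% at 9 µM, even if other replicates fall short; inactive means all replicates below 60% inhibition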;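 further: 0% = neutral control wells and 100% = 4 µM acridine orange control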
Keap1-Nrf2 PPI: Keap1-Nrf2 (human) interaction inhibition. Keap1 Kelch-Nrf2 peptide fluorescence polarization, 1536-well. Q14145. inhibition, % at 9.4 µM. actives 0.15% (n = 340,000); in the data active means inhibition above about 12%;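 further: human Keap1 Kelch domain with fluorescein labeled Nrf2 9mer peptide probe; 0% = neutral control wells and 100% = peptide positive control; higher means more block of Keap1 binding to Nrf2 peptide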
Target sequence (Q14145 whole entry, looked up, the tested form may be a part): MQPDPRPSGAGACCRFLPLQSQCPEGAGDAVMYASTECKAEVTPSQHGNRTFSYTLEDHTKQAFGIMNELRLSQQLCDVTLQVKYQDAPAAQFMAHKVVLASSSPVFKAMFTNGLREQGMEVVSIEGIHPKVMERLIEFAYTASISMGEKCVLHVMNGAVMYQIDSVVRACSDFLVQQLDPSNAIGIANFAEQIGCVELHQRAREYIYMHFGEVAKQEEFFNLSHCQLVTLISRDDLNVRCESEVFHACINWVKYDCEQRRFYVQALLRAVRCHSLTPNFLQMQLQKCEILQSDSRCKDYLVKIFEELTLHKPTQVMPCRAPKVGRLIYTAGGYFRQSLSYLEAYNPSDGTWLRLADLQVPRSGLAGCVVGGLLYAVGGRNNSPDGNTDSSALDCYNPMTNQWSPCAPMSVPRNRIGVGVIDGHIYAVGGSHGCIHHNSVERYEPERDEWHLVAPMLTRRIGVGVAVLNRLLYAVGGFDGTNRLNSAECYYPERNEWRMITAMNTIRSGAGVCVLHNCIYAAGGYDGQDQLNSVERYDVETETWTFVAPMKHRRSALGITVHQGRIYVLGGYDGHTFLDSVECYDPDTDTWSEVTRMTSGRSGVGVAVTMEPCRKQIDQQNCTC
Cardiac RTF inh: cardiac RTF calcium desensitization; actives 0.12% (n = 340,000); IANBD-labeled cardiac RTF, Ca2+ fluorescence; P19429+P45379; AID 493244; inhibition, % at 7.15 µM;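 active means inhibition above the mean inhibition of all tested compounds plus 3 SD, cut at about 17% in these data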;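 further: assay run at fixed EC70 calcium of 1.6 mM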
CRFBP-R2 agonist: agonists of human CRF-binding protein/CRF-R2 receptor complex; AID 588473; activation, % at 13.2 µM; HEK293 CRF-R2/CRF-BP, calcium dye fluorescence (FLIPR); percent of saturating CRF peptide response; actives 0.46% (n = 350,000);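 active means activation of at least 50%, plus an integration ratio under a set limit after plate pattern correction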;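 further: plate controls were neutral control wells without compound for no effect and CRF at EC100 for full effect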
RTF Ca sens act: increases calcium sensitivity of human cardiac regulated thin filaments; activation, % at 7.2 µM; AID 493008; P19429+P45379; actives 0.24% (n = 340,000); IANBD-labeled TnC RTF fluorescence at EC20 calcium; 0% EC20 calcium, 100% full calcium;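 active means activation above the mean over all tested compounds plus 3 SD, cut at about 30% in these data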;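 further: rise in fluorescence read as greater calcium sensitivity of cardiac thin filaments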
CRFBP-R2 block: antagonists of CRF-binding protein/CRF-R2 receptor complex. HEK293 CRF-R2/CRF-BP, CRF-induced calcium fluorescence. inhibition, % at 11.8 µM. actives 0.59% (n = 350,000);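 active means inhibition of the ligand-induced calcium signal above about 50% at the single tested concentration, limit read from the data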
Active calls of the source: *; i = inactive; / = no result given. In the library only some 1.3% were active in any assay of this set; here they are far more common.

SMILES	C-LANA FP	Keap1-Nrf2 PPI	Cardiac RTF inh	CRFBP-R2 agonist	RTF Ca sens act	CRFBP-R2 block
CCOC(=O)c1c(/N=C/C2C(=O)NC(=S)NC2=O)sc2c1CCC2	-1	-35	/	98*	/	-102
CCCCCc1nc2ccccc2c(=O)n1-c1ccccc1[N+](=O)[O-]	-1	0	-8	0	4	-2
CCC(C)c1ccc(N2C(=O)NC(=O)/C(=C/c3cccn3CCOc3ccc(C)cc3)C2=O)cc1 (configuration not stated)	1	0	-12	60*	1	-91
CCc1ccccc1N1C(=O)/C(=C/c2ccc(N3CCN(C)CC3)o2)C(=O)NC1=S	-21	-99	-41	55*	65*	-31
Cn1c(O)c(/C=C/C=Nc2ccccc2)c(=O)n(C)c1=S	-5	-19	-39	55*	29	-106
CCOc1ccc(C(C)=O)cc1Cc1c(O)[nH]c(=S)[nH]c1=O	4	-4	3	3	-1	3
O=[N+]([O-])c1cc(F)c(N2CCCC2)cc1Br	-1	-1	-9	-2	3	7
Cc1ccc(-c2cc(-c3ccccc3)cc(-c3ccccc3)[n+]2-c2ccccc2)cc1	0	-1	4	66*	-3	-94
CC1C=CCCC12C(=O)NC(=O)NC2=O (configuration not stated)	2	-6	-5	-1	-1	-7
CCCCn1c(O)c(C(=O)/C=C/c2c[nH]c3ccccc23)c(=O)[nH]c1=O	0	-8	-28	130*	67*	-100
COc1cc2c(cc1OC)-c1c(OC)c(OC)c(OC)c3ccnc(c13)C2=O	/	/	/	2	/	24
CC/C(=C\C=C\[C@@H]1C=C[C@@H]2CCC[C@H]2[C@@H]1C(=O)c1ccc[nH]1)[C@@H]1O[C@@H]([C@@H](C)C(=O)O)CC[C@@H]1C	/	/	/	67*	/	22
CCOc1c(P(=S)(N(C)C)N(C)C)c(C)nn1-c1ccccc1	2	-3	2	6	7	3
COc1ccc(-c2[nH]ncc2CNC(C)Cc2cccc(C)n2)cc1F (configuration not stated)	-1	-2	-4	-2	-2	-10
Cn1c(O)c(C=Nc2ccc(Br)cc2)c(=O)n(C)c1=O	0	-1	-3	-2	4	-14
CN(C)P(=O)(NC(=O)c1cccn1C)N(C)C	0	-3	-20	4	15	107*
CN1C(=O)C(=Cc2ccc(N3CCCCCC3)o2)C(=O)N(C)C1=S	-2	-10	-15	99*	58*	-82
Cc1cc(N(CCCl)CCCl)ccc1/C=N/N=C(\N)c1cnccn1	-3	-3	-3	0	5	-20
CCOP(=O)(OCC)c1cc(CC)ccc1O	0	-2	-6	-2	-5	93*
Cc1ccc(-c2cc(-c3ccc(C)cc3)[n+](-c3ccccc3)c(-c3ccc(C)cc3)c2)cc1	-2	-4	-9	60*	1	-21
Cc1cc(C=O)c(C)n1CC1CCCO1 (configuration not stated)	0	-6	-6	0	-1	28
O=C1NC(=O)N(Cc2ccccc2)C(=O)/C1=C\N1CCCc2ccccc21	-1	-34	-62	10	36*	3
C=C(C)[C@@]12OC3(c4ccccc4)O[C@@H]1C1[C@@H]4O[C@]4(CO)[C@@H](O)[C@]4(O)C(=O)C(C)=C[C@H]4[C@@]1(O3)[C@H](C)[C@H]2OC(=O)/C=C/C=C/c1ccccc1 (some centres not stated)	2	-1	-1	2	3	111*
COc1cccc(NC(=O)CN2CC(c3ccccc3)CC2=O)c1 (configuration not stated)	-3	-4	1	0	1	-17
CCOC(=O)c1cc(C)sc1/N=C/C1C(=O)NC(=S)NC1=O	3	-2	-8	4	1	14
SMILES	C-LANA FP	Keap1-Nrf2 PPI	Cardiac RTF inh	CRFBP-R2 agonist	RTF Ca sens act	CRFBP-R2 block
COc1ccc(N2C(=O)/C(=C/c3ccc(C)o3)C(=O)NC2=S)c(OC)c1	-1	-7	-6	3	3	10
Cc1ccc(CN2CCN(CC(=O)N3CCC4(CC3)OCCO4)C2=O)cc1	1	-3	-3	0	1	21
Nc1cccc2c1Cc1cc([N+](=O)[O-])ccc1-2	3	-8	-3	62*	-4	-86
O=[N+]([O-])c1ccc(NCc2ccccc2)c2nonc12	/	/	/	493*	/	i
OC12CCCCC1C(c1ccccc1)NCC2 (configuration not stated)	-1	1	3	2	210*	-24
Cc1cccc(NC(=O)CN2CCN(C(=O)COc3cccc(Br)c3)CC2)c1C	-2	1	0	0	-1	0
CN1CCN(C(=O)COc2ccc(-c3nc4ccccc4s3)cc2)CC1	-1	-6	1	8	-2	0
CCCCCCCCCCCCCCCC[N+](C)(C)C	-2	4	4	4	-2	66*
COC(=O)Cn1cc(/C=C2\C(=O)NC(=O)N(c3ccccc3)C2=O)c2ccccc21	13	-6	-10	87*	5	-48
Nc1ccc2ccc3cccc[n+]3c2c1	152*	138*	i	163*	743*	-92
C=CCN1CCC2(C)c3cc(O)ccc3CC1C2C (configuration not stated)	1	0	11	63*	0	-68
O=[N+]([O-])c1ccc(N2CCCCC2)c2ncccc12	0	-2	1	-2	0	-5
COc1cccc2c1C(=O)c1c(O)c3c(c(O)c1C2=O)CC(O)(C(C)=NO)CC3OC1CC(N)C(O)C(C)O1 (configuration not stated)	114*	5	-206	37	166*	-18
Cc1ccc(Sc2ccc(C=C3C(=O)N(C)C(=O)N(C)C3=O)o2)cc1	-1	-9	-39	30	9	-99
CC(=O)C1C(N2CC2)CC2C3CCC4=CC(=O)CCC4(C)C3CCC21C (configuration not stated)	1	-7	-5	2	-2	12
Cc1cccc(N2C(=O)/C(=C/c3ccc(N4CCN(C)CC4)o3)C(=O)NC2=S)c1C	-33	-154	-45	51*	89*	-29
COc1ccccc1C(=O)Nc1ccc2c(c1)CC1(C(=O)N(C)C(=O)N(C)C1=O)C1CCCN21 (configuration not stated)	-1	1	-2	182*	-3	-106
CNC(=S)N1CC2CC(C1)c1cccc(=O)n1C2 (configuration not stated)	1	-5	-4	3	1	9
CCCCCc1nc2c(c(=O)c3ccccc3n2C)c(=O)n1C1CCCCCC1	-1	-2	-6	219*	3	-199
O=[N+]([O-])c1ccc(N2CCCCCC2)c2nonc12	49	-42	-456	191*	316*	-136
Oc1cc(Cl)c(Cl)c(Cl)c1Cl	-1	1	0	27	1	30
CCC1C2Cc3ccc(O)cc3C1(CC)CCN2C (configuration not stated)	3	5	-5	-1	-1	17
